# Assay results as given in PubChem BioAssay.
# Records with an inconclusive call do not appear. Active and inactive are the calls of the source.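 Rule for the calls, unless noted: active = compounds whose cell count with miR-34 switched on is under 0.7 times the count with it off; inactive = the rest.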
# Columns and labels:
# [1] = SU-DIPG-XXV glioma cell viability, MIPE5.0 library, qHTS (AID 1347068; cut-off not given, nearly all actives have IC50 up to about 30 µM)
# [2] = sensitizers of A549 cells to miR-34 induction, primary screen, imaging, A549 dox-inducible miR-34, nuclei and caspase counts (AID 1347080); settings: A549 miR-34 inducible, Hoechst nuclei count, 48 h
# [3] = survival rescue of mitochondrial mutant cells in low glucose, primary screen, MELAS cybrids, Rieske KO mouse fibroblasts, CellTiter-Glo (AID 1508586;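 active = mean z-score across replicates of 1.96 or higher in either the MELAS or the Rieske mutant cell line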;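 note: z relative to plate mean and SD of compound and empty wells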)
# [4] = stronger effect = lower value, cell number ratio, induced over uninduced
# [5] = measured here: relative caspase fold change +Dox/-Dox
# [6] = measured here: total cells with miR-34 induction, stronger effect = lower value
# [7] = measured here: total cells without miR-34 induction
Structure (SMILES),outcome [1],"fold change [2, 4]","fold change [2, 5]","cell count [2, 6]","cell count [2, 7]","z-score ([3]; MELAS cybrid survival, CellTiter-Glo 48 h, stronger effect = higher value)","z-score ([3]; Rieske KO mouse fibroblast survival, CellTiter-Glo 72 h)"
COc1ccc(-c2cnc3c(-c4cccc5ncccc45)cnn3c2)cc1,inactive,0.802 (inactive),0.646,4530,5640,-0.0268 (inactive),-0.688
CC(C)OC(=O)CCC/C=C\C[C@H]1C(=O)C[C@@H](O)[C@@H]1/C=C/[C@@H](O)COc1cccc(C(F)(F)F)c1,–,0.919 (inactive),1.4,5960,6490,–,–
CCCCC[C@H](O)CC[C@@H]1[C@@H](C/C=C\CCCC(=O)O)[C@@H](O)C[C@H]1O,–,0.936 (inactive),1.41,6190,6610,–,–
CCCCCCCCCC(=O)N[C@@H](CN1CCOCC1)[C@@H](O)c1ccccc1,–,0.924 (inactive),0.927,5480,5940,–,–
CC(C)OC(=O)CCC/C=C\C[C@@H]1[C@@H](/C=C/[C@H](O)C2Cc3ccccc3C2)[C@@H](F)C[C@@H]1O,–,0.981 (inactive),2.25,5350,5450,–,–
CCCCCC(=O)CC[C@H]1C=CC(=O)[C@@H]1C/C=C\CCCC(=O)O,–,0.899 (inactive),1.77,5230,5820,–,–
CCCCCCCCCCCCCCCCOC[C@H](COP(=O)([O-])OCC[N+](C)(C)C)OC(=O)CCCCCCCC(=O)O,–,0.862 (inactive),0.772,4600,5340,–,–
CC\C=C/C=C/C=C/C=C\CCCCCCCC(=O)O,–,0.875 (inactive),0.385,4740,5410,–,–
CCCCCCCCCCCC(=O)NC[C@]1(C)CCC[C@]2(C)c3ccc(C(C)C)cc3CC[C@@H]12,–,0.97 (inactive),1.59,6180,6370,–,–
CCCCCC(=O)OC[C@H](CO)OC(=O)CCCCC,–,0.964 (inactive),0.528,5390,5590,–,–
CN(C)c1cc(NC(=O)CNC(C)(C)C)c(O)c2c1C[C@H]1C[C@@H]3C(C(=O)C(C(N)=O)=C(O)[C@H]3N(C)C)C(=O)C1=C2O (stereo not given in full),–,0.886 (inactive),0.781,8740,9860,–,–
CN(C)C(=O)CCSC(SCCC(=O)O)c1cccc(/C=C/c2ccc3ccc(Cl)cc3n2)c1 (stereo not given),–,1 (inactive),1.76,5360,5340,–,–
CC(C)=CCC/C(C)=C/CC/C(C)=C/CC[C@]1(C)CCc2c(C)c(O)c(C)c(C)c2O1,–,0.928 (inactive),0.656,5490,5920,–,–
CO[C@H]1CC(O[C@@H]2/C(C)=C/C[C@@H]3C[C@@H](C[C@]4(C=C[C@H](C)[C@@H](C5CCCCC5)O4)O3)OC(=O)[C@@H]3C=C(C)[C@@H](O)[C@H]4OC/C(=C\C=C\[C@@H]2C)[C@]43O)O[C@@H](C)C1O[C@H]1C[C@H](OC)[C@@H](O)[C@H](C)O1 (stereo not given in full),–,0.703 (inactive),1.24,405,576,–,–
CCCCC[C@H](O)/C=C/[C@H]1[C@H](O)CC(=O)[C@@H]1C/C=C\CCCC(=O)NCCO,–,1.16 (inactive),1.44,6290,5420,–,–
CCCCC(C)(C)[C@H](O)/C=C/[C@H]1C=CC(=O)[C@@H]1CCCCCCC(=O)O,–,1 (inactive),1.69,5490,5490,–,–
CCCCC/C=C\C/C=C\C/C=C\C/C=C\CCCC(=O)Oc1ccc2ccc(=O)oc2c1,–,0.939 (inactive),0.946,5890,6270,–,–
CCOC(=O)c1ccnc(C(=O)OCC)c1,–,0.975 (inactive),0.9,5540,5690,–,–
